This is a sample that favours compounds with a hit; in the whole collection about 19% have one here.
ELG1 DNA repair: inhibitors of ELG1-dependent DNA repair in HEK293T cells | HEK293T ELG1-luciferase reporter, luminescence, 16 h; DNA damage induced by 5-fluorouridine | actives 2.3% (n = 330,000) | Potency, µM (top dose mostly 46.1 µM), inactives show top-dose activity change, negative = inhibition, hits mostly inhibitors | AID 504467; note: potency is the fitted concentration of half-maximal effect; nearly all actives have a fitted effect of over 55% in size
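HEK293T cells expressing luciferase-tagged ELG1 (2,000/well) received 5-Fluorouridine plus compound or DMSO for 16 hr at 37 °C. Luciferase was read by ONE-Glo luminescence after 30 min at room temperature.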
IL1B secr inh: inflammasome signaling inhibition, IL-1 beta readout; THP-1 LPS/ATP IL-1B secretion, AlphaLISA, 16 h; stronger effect = lower value; activity change, % at 57.5 µM; actives 4.7% (n = 360,000); AID 743279; in the data active = activity change below about -50%; inconclusive = mostly about -30% to -49%
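THP-1 cells pretreated 1 hr with compounds (up to 57.5 uM final), then stimulated with LPS (250 ng/mL final) plus ATP (1.25 mM final); secreted IL-1B measured by AlphaLISA after 16 hr, decreased signal indicating inhibition.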
DT40 TDP1 CPT: DT40-hTDP1 cell growth loss with CPT; actives 12% (n = 420,000); chicken DT40 Tdp1-/-;hTDP1 cells + 20 nM CPT, ATP luminescence, 48 h; Potency, µM (highest dose often 46.2 µM), inactives show top-dose activity change, negative = growth inhibition, usual class: inhibitors; AID 686979; note: potency is the fitted concentration of half-maximal effect; nearly all actives have a fitted effect of over 55% in size
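Chicken DT40 Tdp1-/- cells complemented with human TDP1, 400 cells/well, exposed to compounds plus 20 nM camptothecin for at least 48 h at 37 C; viability read as ATP content by CellTiter-Glo luminescence.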
HT1080 IDH1KD tx: toxicity to HT-1080 IDH1 knockdown cells (counter line) | HT-1080 IDH1 knockdown viability, ATP luminescence, 48 h | Potency, µM (series often up to 46.1 µM), without a hit: at the highest dose activity, negative = toxicity, hits mostly cytotoxic | actives 2% (n = 360,000) | AID 686971;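 note: potency is the fitted concentration of half-maximal effect; 0% = DMSO wells and -100% = cell-free medium wells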
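Cytotoxicity counter-line: IDH1KD HT-1080, 48 h, CellTiter-Glo. Curves classed by r2, magnitude and activity.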
HT1080-NT tox: kills 2HG-producing HT-1080-NT fibrosarcoma cells; actives 1.6% (n = 360,000); HT-1080-NT fibrosarcoma viability, CellTiter-Glo ATP luminescence, 48 h; Potency, µM (doses to about 46.1 µM), for the others: at the top dose activity, negative = less viability, most hits filed as cytotoxic; AID 686970;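 note: NT is the 2HG producing partner of a matched IDH1 knockdown line; potency is the fitted concentration of half-maximal effect; 0% = DMSO-treated cells and -100% = media-only wells without cells; nearly all actives have a fitted effect of over 55% in size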
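Viability of the 2HG-overproducing fibrosarcoma line after 48 hours of compound exposure at 37 degrees C was determined by luminescence with CellTiter-Glo, and concentration-effect curves were then fitted and categorized.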
DT40 TDP1 no CPT: qHTS for Inhibitors of human tyrosyl-DNA phosphodiesterase 1 (TDP1): qHTS in cells in absence of CPT; DT40 Tdp1-/- hTDP1 cells, no CPT, ATP luminescence, 48 h; Potency, µM (titrated, usually from 46.2 µM), without a hit: at the top dose activity change, negative = growth inhibition, hits mostly inhibitors; actives 15% (n = 420,000); note: potency is the fitted concentration of half-maximal effect; nearly all actives have a fitted effect of over 55% in size
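Stably hTDP1-transfected Tdp1-null chicken DT40 cells were treated with library compounds minus camptothecin and grown for at least 48 hr at 37 °C, after which cellular ATP was quantified by luminescence.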
Active calls of the source: *; ? = inconclusive; . = not tested or not shown; [ ] = dose if it differs, or a comment. Unless noted, calls come from the whole dose curve; as a rule, active = well fitted curve in the direction sought with a large enough effect; inconclusive = small, poorly fitted or top-dose-only effect, or another doubt; inactive = no such curve, though single readings can be large; an effect the other way counts as inactive or inconclusive. Unless noted, % is set by controls: 0 for no effect and ±100 for the full control effect.

SMILES	ELG1 DNA repair	IL1B secr inh	DT40 TDP1 CPT	HT1080 IDH1KD tx	HT1080-NT tox	DT40 TDP1 no CPT
Cc1nc2ccc(Cl)cc2n1C	.	-1	-8%	9%	10%	-7%
CCOC1(OCC)N=C(N)C2(C#N)C(c3cccc(C)c3)C12C#N (centres undefined)	0%	7	-8%	22%	15%	-4%
CC(C)C[C@H]1CNC(=S)N1CC1CCCN1C[C@H](Cc1ccc(O)cc1)N1C[C@H](Cc2ccccc2)N(CC2CCCCCC2)C1=S (some centres undefined)	.	-28	?	-7%	0%	21µM*
O=C(Nc1ccc2c(c1)OCCO2)C1c2ccccc2OCC(=O)N1CC(F)(F)F (centres undefined)	.	-20	-11%	2%	-4%	-17%
CC(NC(=O)COc1cccnc1[N+](=O)[O-])c1ccc(Cl)cc1 (centres undefined)	-3%	0	-24%	-20%	-23%	-18%
O=c1c2ccc([N+](=O)[O-])cc2ncn1CCOc1ccccc1	?	-2	?	-29%	-1%	?
COc1ccc(N2CCN(CCNC(=O)Nc3ccc([N+](=O)[O-])cc3OC)CC2)cc1	-11%	-18	29µM*	-28%	-2%	23µM*
CC1(C(=O)Nc2ccc(F)c(Cl)c2)Cc2c(-c3cccc(C(N)=O)c3)ccnc2O1 (centres undefined)	.	-10	?	?	?	?
CC1=C(c2ccccc2)C=NNCC1=O	.	20	-11%	7%	29%	-11%
Cc1nc(C)c(/C(O)=C/c2nc3ccccc3oc2=O)s1	-1%	0	8.2µM*	5%	9%	10µM*
COc1cccc(C2/C(=C(\O)c3ccc4c(c3)OCCO4)C(=O)C(=O)N2CCCN2CCOCC2)c1OC (centres undefined)	9%	6	-3%	15%	-1%	19%
O=C(CCl)N(C/C=C/c1ccccc1)c1ccc2c(c1)OCCO2	?	-115*	3.7µM*	?	10µM*	6.5µM*
CCn1c(NCc2ccc(OC)c(OC)c2)nc2ccccc21	.	.	?	.	.	9.2µM*
COc1ccc(OC)c(CCNC(=O)c2ccc(CS(=O)(=O)c3ccc(Br)cc3)o2)c1	?	-12	21µM*	1%	-3%	?
COc1ccc(N2CCN(Cc3cc4c(cc3O)CCC4)CC2)cc1	-20%	4	26µM*	-10%	2%	21µM*
C#CCOCCOCCOCCNc1nc(N2CCN(C(=O)CCCCCCCCCCNC(=O)[C@H](CO)n3cc(CCCSC)nn3)CC2)nc(N2CCN(C(=O)CCCCCCCCCCNC(=O)[C@H](CCCCN)n3cc(CCO)nn3)CC2)n1	?	-61*	?	-17%	-10%	?
COc1cccc2sc3ccc(C#Cc4ccc(N)cc4)cc3c(=O)c12	?	-25	16µM*	-15%	-15%	?
c1ccc(Cc2cc[n+](Cc3ccccn3)cc2)cc1	0%	60	21µM*	-21%	-2%	9.2µM*
CCN(CC)CC#CCC(C)(c1ccccc1)c1ccccc1	-22%	?	?	?	?	16µM*
CN1CCN(c2cc(-c3cccc(C(=O)O)c3)nc3ccnn23)CC1	.	0	-15%	29%	?	-13%
Cc1ccc(Oc2ncc(-c3ccc(Cl)cc3)cn2)cc1	13%	6	3%	22%	25%	5%
CCCCn1c(-c2sccc2C)n[nH]c1=S	6%	30	8%	5%	8%	?
CCOC(=O)CN1C(=O)c2cccnc2Oc2ccccc21	.	.	9%	.	.	-21%
COc1ccc(/C=N/NC(=O)CNC(=O)c2ccc3c(c2)OCCO3)c(C(=O)O)c1OC	16%	1	-2%	9%	3%	5%
COc1ccccc1NC(=O)Nc1nc(CC(=O)N2CCN(c3ccccc3)CC2)cs1	?	?	16µM*	-19%	-21%	?
Cc1ccc(-c2cc(C(=O)N/N=C/C(Br)=C/c3ccccc3)n[nH]2)o1	-27%	?	12µM*	21µM*	21µM*	10µM*
CN=c1sc(C(=O)Nc2ccccc2)c(C)n1C	26%	27	-1%	2%	-1%	?
Cc1ccccc1NC(=O)CSc1n[nH]c(-c2ccccn2)n1	?	152	18µM*	?	?	?
